Results filed as inconclusive are left out. Calls of active or inactive are those of the source. Calls come from the whole dose curve; as a rule, active = well fitted inhibition curve with a large enough effect; inconclusive = small, poorly fitted or top-dose-only effect; inactive = flat fitted curve, though single readings scatter.
Key:
Experiment in all cases: Cytotoxic Profiling of Annotated Libraries Using Quantitative High-Throughput Screening (AID 1296008); note: nearly all actives have a fitted effect of over 60% in size
Settings in all cases: Five cell lines viability, CellTiter-Glo ATP luminescence, 48-72 h; max response: stronger effect = lower value
HEK293 = test system: HEK293
Summary of the method: (§1)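 Cytotoxicity was measured as CellTiter-Glo ATP luminescence, read after 10 min at room temperature. Compound treatment of the cells lasted 48 or 72 hr at 37 degrees Celsius in a qHTS format.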

HaCat = test system: HaCat
Summary of the method: as §1

KB-3-1 = test system: KB-3-1
Summary of the method: as §1

NIH3T3 = test system: NIH3T3
Summary of the method: as §1
% is set by controls: 0 for no effect and ±100 for the full control effect; potency is the fitted concentration of half-maximal effect.

COc1ccc2cc(C(C)C(=O)Oc3ccc(C(N)=S)cc3)ccc2c1 (stereo not given)
inactive: max response (HEK293) -0.854% | max response (HaCat) 2.17% | max response (KB-3-1) 7.25% | max response (NIH3T3) 3.5%

COc1cc(O)cc(C)c1C(=O)O[C@H]1[C@@H](OC(C)=O)[C@H](n2ccc(=O)[nH]c2=O)O[C@@H]1CO
inactive: max response (HEK293) 4.85% | max response (HaCat) -17.4% | max response (KB-3-1) 7.29% | max response (NIH3T3) 0.716%

CN[C@@H]1[C@H](O[C@H]2[C@H](O[C@@H]3[C@@H](O)[C@H](O)[C@@H](N=C(N)N)[C@H](O)[C@H]3N=C(N)N)O[C@@H](C)[C@]2(O)C=O)O[C@@H](CO)[C@H](O)[C@H]1O
inactive: max response (HEK293) 4.73% | max response (HaCat) -17.2% | outcome (KB-3-1) | max response (NIH3T3) -1.39%

CC12CCC(C(OC3OC(COC4OCC(O)(CO)C4O)C(O)C(O)C3O)C1)C(C)(C)O2 (stereo not given)
inactive: max response (HEK293) -9.12% | max response (HaCat) -11.8% | max response (KB-3-1) 1.72% | max response (NIH3T3) 0.27%

Cn1nc(C(C)(C)C)cc1C(=O)NC(Cc1cccc(Cl)c1)C(=O)NCC#N (stereo not given)
inactive: max response (HEK293) -17.2% | max response (HaCat) -59.1% | max response (KB-3-1) 1.87% | max response (NIH3T3) 0.163%

C/C1=C\[C@H]2OC(=O)[C@@H](C)[C@@H]2CC/C(C(=O)O)=C/CC1
inactive: max response (HEK293) -16.7% | max response (HaCat) -0.286% | max response (KB-3-1) -0.178% | max response (NIH3T3) -2.73%

CC1CCC2(OC1)OC1CC3C4CC=C5CC(O)CC(O[C@@H]6OC[C@@H](O)[C@H](O)[C@H]6O)C5(C)C4CCC3(C)C1(O)C2C (stereo not given in full)
inactive: max response (HEK293) 3.32% | max response (HaCat) 3.49% | max response (KB-3-1) 5.9% | max response (NIH3T3) -1.3%

COC1CC(OC2CCC3(C)C(=CCC4C3C(OC(C)=O)C(OC(=O)/C=C/c3ccccc3)C3(C)C(C(C)O)CCC43O)C2)OC(C)C1OC1CC(OC)C(OC2OC(C)C(OC3OC(CO)C(O)C(O)C3O)C(OC)C2O)C(C)O1 (stereo not given)
inactive: max response (HEK293) -2.45% | max response (HaCat) 0.93% | max response (KB-3-1) -1.59% | max response (NIH3T3) 0.895%

CO[C@H]1C[C@@H]2CC[C@@H](C)[C@@](O)(O2)C(=O)C(=O)N2CCCC[C@H]2C(=O)O[C@H]([C@H](C)C[C@@H]2CC[C@@H](OP(C)(C)=O)[C@H](OC)C2)CC(=O)[C@H](C)/C=C(\C)[C@@H](O)[C@@H](OC)C(=O)[C@H](C)C[C@H](C)/C=C/C=C/C=C/1C
inactive: max response (HaCat) -0.379% | max response (KB-3-1) 3.84% | max response (NIH3T3) -16.2%
active: Potency (HEK293) 6.3 nM

CC1=CC(=O)C2(OC3OC(C)C(O)C(OC(=O)/C=C/c4ccccc4)C3O)C=COC(OC3OC(CO)C(O)C(O)C3O)C12 (stereo not given)
inactive: max response (HEK293) -0.0394% | max response (HaCat) 2.65% | max response (KB-3-1) 7.12% | max response (NIH3T3) 3.5%

C=CC[C@]12C[C@@H](OC)C(=O)C(OC)=C1O[C@@H](c1cc(OC)c3c(c1)OCO3)[C@@H]2C
inactive: max response (HEK293) -8.3% | max response (HaCat) -13.8% | max response (KB-3-1) -1.19% | max response (NIH3T3) -4.29%

CC(C)C(=O)OC[C@H]1O[C@H](O[C@H]2O[C@H](CO)[C@@H](O)[C@H](O)[C@H]2O)[C@H](O)[C@@H](O)[C@@H]1O
inactive: max response (HEK293) 3.34% | max response (HaCat) 0.512% | outcome (KB-3-1) | max response (NIH3T3) -1.4%

Nc1ncnc2c1nc(N)n2[C@@H]1O[C@H](CO)[C@@H](O)[C@H]1O
active: Potency (HEK293) 1640 nM | Potency (HaCat) 580 nM | Potency (KB-3-1) 4610 nM | Potency (NIH3T3) 4110 nM

NC(=O)c1cccc(-c2cc(OC(=O)NC3CCCCC3)ccc2O)c1
inactive: max response (HEK293) -86.9% | max response (HaCat) 4.07% | max response (KB-3-1) -19.2% | max response (NIH3T3) -3.22%

COc1ccc(CNC(=O)c2cc(-c3cncc(C)c3)ncc2-c2nccs2)nc1OC
inactive: max response (HEK293) -57.9% | max response (HaCat) -36.2% | outcome (KB-3-1) | max response (NIH3T3) -26.3%

CC1CCC2(CO)C(C(=O)O)=CCCC2C1(C)CCc1ccoc1 (stereo not given)
inactive: max response (HEK293) -3.01% | max response (HaCat) -11.9% | max response (KB-3-1) 3.67% | max response (NIH3T3) -11.3%

COC(=O)CCC(=O)OC[C@]1(C)CCC[C@@]2(C)C3CC[C@]4(C)C=CC3(CCC12)C4 (stereo not given in full)
inactive: max response (HEK293) -2.92% | max response (HaCat) 1.33% | max response (KB-3-1) 2.37% | max response (NIH3T3) -0.0416%

COc1ncc2cc(C(=O)Nc3cc(C(=O)NCc4cccc(Cl)c4)ccc3Cl)c(=O)[nH]c2n1
inactive: max response (HEK293) -14.6% | outcome (HaCat) | max response (NIH3T3) -0.237%
active: Potency (KB-3-1) 4110 nM

COC(=O)[C@@H](O)[C@H]1[C@@]2(C)CC3(O)[C@@H](C(=O)[C@H]2O)[C@]24O[C@]25CC(=O)O[C@@H](c2ccoc2)[C@]5(C)CCC4[C@]13C (stereo not given in full)
inactive: max response (HEK293) -0.209% | max response (HaCat) 4.1% | max response (KB-3-1) 7.49% | max response (NIH3T3) -5.38%

CCc1cnn2c(NCc3ccc[n+]([O-])c3)cc(N3CCCCC3CCO)nc12 (stereo not given)
active: Potency (HEK293) 13 nM | Potency (HaCat) 46.1 nM | Potency (KB-3-1) 9.2 nM | Potency (NIH3T3) 65.1 nM

CCCCC1CCN(CCCC(=O)c2ccccc2C)CC1
active: Potency (HEK293) 16400 nM
inactive: max response (HaCat) -61.6% | max response (KB-3-1) -21.4% | max response (NIH3T3) -22.9%

COc1ccc(-c2ccc(-c3cn(C(=O)N4CCCCC4c4ccccc4)nn3)cc2)cc1 (stereo not given)
inactive: max response (HEK293) 1.03% | max response (HaCat) -8.43% | max response (KB-3-1) -8.19% | max response (NIH3T3) 1.57%

C/C1=C\CC[C@H](C)CCO[C@@H]2O[C@H](CO[C@@H]3OC[C@](O)(COC1=O)[C@H]3O)[C@@H](O)[C@H](O)[C@H]2O
inactive: max response (HEK293) -0.349% | max response (HaCat) -11.3% | outcome (KB-3-1) | max response (NIH3T3) -5.92%

COC(=O)[C@H](O)[C@H]1C(C)(C)[C@H](OC(=O)C(C)C)[C@@]2(O)C(=O)[C@]1(C)C1CC[C@]3(C)C(CC(=O)O[C@H]3c3ccoc3)[C@]13O[C@@H]32 (stereo not given in full)
inactive: max response (HEK293) -5.39% | max response (HaCat) -4.38% | outcome (KB-3-1) | max response (NIH3T3) -25.1%

COc1ccc(CCC(=O)c2c(O)cc(O)cc2O[C@@H]2O[C@H](CO)[C@@H](O)[C@H](O)[C@H]2O)cc1
inactive: max response (HEK293) -3.22% | max response (HaCat) -11.7% | max response (KB-3-1) 8.59% | max response (NIH3T3) -8.41%

CC(C)(O)CC(CO)NC(=O)CC(O)CC(=O)Cc1ccccc1 (stereo not given)
inactive: max response (HEK293) 0.672% | max response (HaCat) 3.84% | max response (KB-3-1) 2.2% | max response (NIH3T3) 2.22%

Cc1cc(Cl)ccc1COc1ccnn1-c1cc(C(=O)O)ccn1
inactive: max response (HEK293) -13.3% | max response (HaCat) -5.14% | outcome (KB-3-1) | max response (NIH3T3) 0.276%

O=C(Nc1ccccc1)N1CCN(Cc2ccc3ccccc3n2)CC1
inactive: max response (HEK293) -11% | max response (HaCat) -4.72% | max response (KB-3-1) -4.71% | max response (NIH3T3) 1.66%

CC(=O)OC[C@H]1O[C@H](O[C@]2(CO)O[C@H](CO)[C@@H](OC(=O)/C=C/c3ccccc3)[C@@H]2O)[C@H](O)[C@@H](O)[C@@H]1O
inactive: max response (HEK293) 2.62% | max response (HaCat) -2.48% | outcome (KB-3-1) | max response (NIH3T3) -0.33%

CC(C)=CCC[C@](C)(O[C@@H]1O[C@H](CO)[C@@H](O)[C@H](O)[C@H]1O)[C@H]1CC[C@]2(C)[C@@H]1[C@H](O)CC1[C@@]3(C)CC[C@H](O)C(C)(C)C3[C@@H](O[C@@H]3O[C@H](CO)[C@@H](O)[C@H](O)[C@H]3O)C[C@]12C (stereo not given in full)
inactive: max response (HEK293) -3.92% | max response (HaCat) 4.06% | max response (KB-3-1) 9.79% | max response (NIH3T3) -17.5%

C/C1=C\C[C@]2(C)C(=O)C(O)=C([C@H](C)CO)[C@H]2C/C=C(\C)[C@@H](O)CC/C(C)=C/CC1
inactive: max response (HEK293) 2.1% | max response (HaCat) 0.087% | max response (KB-3-1) 0.384% | max response (NIH3T3) -2.65%

O=C1Nc2ccccc2C(O)(c2ccccc2)C1O (stereo not given)
inactive: max response (HEK293) -7.58% | max response (HaCat) -18.6% | max response (KB-3-1) 2.02% | max response (NIH3T3) -2.57%

CC1(C)CC2C(O)c3cocc3CC(C)(O)C2C1 (stereo not given)
inactive: max response (HEK293) 3.14% | max response (HaCat) -7.3% | max response (KB-3-1) 5.78% | max response (NIH3T3) 2.81%

O=C(NCC(O)CO)c1ccncc1Nc1ccc(I)cc1F (stereo not given)
inactive: max response (HEK293) -15.9% | outcome (KB-3-1)
active: Potency (HaCat) 18400 nM | Potency (NIH3T3) 7310 nM

CN1c2ccccc2C(=O)N2CCC3c4ccccc4NC3C21 (stereo not given)
active: Potency (HEK293) 2550 nM | Potency (HaCat) 2020 nM | Potency (KB-3-1) 3600 nM | Potency (NIH3T3) 7180 nM

C=C1CN(Cc2ccc(C(=O)Nc3ccccc3N)cc2)C(=O)c2ccccc21
active: Potency (HEK293) 1460 nM | Potency (HaCat) 5800 nM | Potency (KB-3-1) 1840 nM | Potency (NIH3T3) 3660 nM

Cc1ccc(S(=O)(=O)Cc2nc(-c3ccc(C(=O)NCc4cccnc4)cc3)oc2C)cc1
active: Potency (HEK293) 6.5 nM | Potency (HaCat) 146 nM | Potency (KB-3-1) 8.2 nM | Potency (NIH3T3) 73.1 nM

C/C=C(\C)C(=O)O[C@@H]1CC2[C@@H](CC=C3C[C@@H](O[C@H]4C[C@H](OC)[C@H](O[C@H]5C[C@H](OC)[C@H](O[C@@H]6O[C@H](C)[C@@H](O[C@H]7C[C@H](OC)[C@H](O[C@@H]8O[C@H](CO)[C@@H](O)[C@H](O)[C@H]8O)[C@@H](C)O7)[C@H](OC)[C@H]6O)[C@@H](C)O5)[C@@H](C)O4)CC[C@@]32C)[C@@]2(O)CC[C@H](C(C)=O)[C@@]12C (stereo not given in full)
inactive: max response (HEK293) -3.44% | max response (HaCat) -4.54% | max response (KB-3-1) 8.46% | max response (NIH3T3) -3.87%

C/C=C(/COC(=O)/C(C)=C/C)C(=O)OC(CC)c1ccc(OC)c(OC)c1 (stereo not given)
inactive: max response (HEK293) 4.08% | max response (HaCat) 3.4% | max response (KB-3-1) 9.77% | max response (NIH3T3) 1.56%

CC1CC(O)/C=C/C(O)C(O)CC(=O)Cc2c(Cl)c(O)cc(O)c2C(=O)O1 (stereo not given)
inactive: max response (HEK293) 0.716% | max response (HaCat) -4.28% | outcome (KB-3-1) | max response (NIH3T3) -18.1%

From PubChem BioAssay (NCATS)
